Data published in PubChem BioAssay AID686978 (National Center for Advancing Translational Sciences (NCATS), 2013).
About 64,000 (15%) of roughly 420,000 compounds were called active. Roughly 27% stayed inconclusive and do not appear here. A selection follows. Values without a mark were called inactive. The call rests on the fitted dose curve; in most records, active means well fitted inhibition curve with a large enough effect; inconclusive means small, poorly fitted or top-dose-only effect; inactive means flat fitted curve, though single readings scatter.

assay: qHTS for Inhibitors of human tyrosyl-DNA phosphodiesterase 1 (TDP1): qHTS in cells in absence of CPT; conditions: DT40 Tdp1-/- hTDP1 cells, no CPT, ATP luminescence, 48 h; activity change, negative = growth inhibition: at 46.2 µM (top of the series); further: nearly all actives have a fitted effect of over 55% in size
Summary of the method: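 Chicken DT40 Tdp1-/- cells stably complemented with human TDP1 were seeded at 400 cells/well with DMSO in place of 20 nM camptothecin. After compound pinning, cells grew at least 48 hr at 37 °C; viability read by CellTiter-Glo luminescence.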
On the % scale 0 is the no-effect control and ±100 the full control effect; potency means the concentration at half of the fitted maximal effect.

| Structure (SMILES) | activity change, negative = growth inhibition [%] | Potency |
| --- | --- | --- |
| Cc1nn(-c2ncccn2)c2c1C(=O)CC(C)(C)C2Br (centres undefined) |  | 20.6 µM (active) |
| COc1ccc(C2C(=O)N(C3CCCCCC3)CC(=O)N2CCc2ccc(Cl)cc2)cc1OC (centres undefined) |  | 23.1 µM (active) |
| Cc1nn(-c2ccccc2)nc1C(=O)OCC(=O)N1CCCCC1C (centres undefined) | -5.31 |  |
| CC(=O)c1ccc(NC(=O)CCc2nc(-c3ccc(C)cc3)no2)cc1 |  | 16.4 µM (active) |
| CCC(C)(C(=O)Nc1ccccc1C)N(C(=O)CNC(C)=O)c1ccc(C)cc1 (centres undefined) | -15.5 |  |
| COc1ccccc1/C=C1\SC(=O)N(CCC(=O)N(C)C2CCS(=O)(=O)C2)C1=O (centres undefined) | -17.3 |  |
| Cc1ccc(-n2ncc3c(=O)[nH]cnc32)c(C)c1 | -1.23 |  |
| CC(C)NC(=O)C(c1ccc(F)cc1)N(C(=O)CCC(=O)Nc1ccccn1)c1ccccc1F (centres undefined) | 0.0629 |  |
| CC(C)C(=O)Nc1ccc2c3c(cccc13)CC2 | -15.8 |  |
| CNC(=S)Nc1ccc([N+](=O)[O-])cc1 | -24.8 |  |
| O=C(Nc1nc2ccc([N+](=O)[O-])cc2s1)c1ccc(S(=O)(=O)N2CCCc3ccccc32)cc1 |  | 4.11 µM (active) |
| Cc1ccccc1C1=N/C(=C/c2cccnc2)C(=O)O1 | -15.2 |  |
| Cn1c(CC(=O)Nc2ccccc2)nnc1SCC(=O)c1ccccc1 | 1.42 |  |
| O=C1c2ccccc2C(=O)N1c1cccc2ccccc12 | -3.87 |  |
| CCOc1ccccc1C(=O)Nc1ccc(S(=O)(=O)N2CCCCC2c2cccnc2)cc1 (centres undefined) |  | 18.4 µM (active) |
| O=C(C1=C(O)C(=O)N(Cc2ccccc2)C1c1cccnc1)c1ccco1 (centres undefined) | 8.79 |  |
| CCn1c(C)cc(=O)cc1-c1ccc(Cl)cc1 | 2.38 |  |
| c1ccc(C2=Nc3cccc4cccc(c34)N2)cc1 |  | 11.6 µM (active) |
| COc1ccc(NC(=O)Nc2cccc(-c3noc(C)n3)c2)cc1 | -28.2 |  |
| CCC(=O)c1ccc(OCC(O)CN2CCN(c3cccc(C(F)(F)F)c3)CC2)cc1 (centres undefined) |  | 25.9 µM (active) |
| Cc1nnc(CN(C)Cc2cn[nH]c2-c2ccc(-c3ccccc3)cc2)o1 | -6.06 |  |
| Brc1ccc(CSc2ccc(-c3ccco3)nn2)cc1 | 5.7 |  |
| CC(=O)N/C(=C\c1ccccc1)C(=O)OC(C)C(=O)N(C)c1ccccc1 (centres undefined) | -23.1 |  |
| COc1ccc(C2=NO[C@@H]3C(=O)N(Cc4ccccc4)C(=O)[C@H]23)cc1OC | 0.579 |  |
| O=C1/C(=C/c2cccs2)CCc2ccccc21 | -26.7 |  |
| Cc1cnc(C(=O)Oc2cccc(Cl)c2Cl)cn1 | 2.48 |  |
| C=CCNC(=O)c1ccc(C)c(Br)c1 | -20.1 |  |

| Structure (SMILES) | activity change, negative = growth inhibition [%] | Potency |
| --- | --- | --- |
| Cc1ccccc1C(=O)Nc1ccccc1Sc1ccccc1 | -4.96 |  |
| C/C=C/C=C/C(=O)OCC(=O)Nc1ccc(Cl)cc1 | -27.7 |  |
| Cc1ccc(C(=O)Cn2cc([N+](=O)[O-])nc2C)cc1 | -14.6 |  |
| CCOC(=O)c1c(C)oc2nc(C)nc(N3CCN(c4ccc(OC)cc4)CC3)c12 |  | 8.2 µM (active) |
| Cc1ccc(NC(=S)N2CCCC(c3ccccc3)=N2)cc1 | -16.8 |  |
| O=C(/C=C/Nc1ccccc1)c1cnc(-c2ccccc2)s1 | -12 |  |
| CC12C(=O)N(c3ccccc3)C(=O)C1C(c1ccccc1)N1CCCN12 (centres undefined) | -2.82 |  |
| C=CCn1c(SCC(=O)/C(C#N)=C(\C)N)nc2sc(C)c(C)c2c1=O | -16.5 |  |
| CCOc1ccc(N(CC(=O)NCCc2ccc(OC)cc2)S(C)(=O)=O)cc1 | -11.9 |  |
| O=C1OC(c2ccc(Cl)cc2)=N/C1=C\c1cccnc1 |  | 16.4 µM (active) |
| COc1ccc(N2CCN(C(C)=C3C(=O)c4ccccc4C3=O)CC2)cc1 | 1.97 |  |
| CC(=O)Nc1ccc(S(=O)(=O)N(C)c2nc3ccccc3nc2Cl)cc1 |  | 23.1 µM (active) |
| N/C(Cc1ccc([N+](=O)[O-])cc1)=N\OC(=O)C1CCCCC1 | -0.701 |  |
| O=C(Nc1ccccc1)c1ccccc1Br | -23.4 |  |
| COc1ccc(-c2nnc(SCC(=O)Nc3ccccc3C)o2)cc1OC | -12.8 |  |
| CCSc1nnc(SCC(=O)NNC(=O)c2ccccc2F)s1 | -3.12 |  |
| O=c1cc(CSc2ccccn2)nc(N2CCN(c3ccccc3)CC2)[nH]1 | -11.7 |  |
| NC(=O)C1CCN(C(=O)c2ccc(-c3ccccc3)cc2)CC1 | -2.77 |  |
| O=C(COc1ccc(Cl)cc1)Nc1ccc2c(c1)OCO2 | -21.7 |  |
| CCN(CC)c1ccc(C(=O)N/N=C/c2ccc(N3CCOCC3)cc2)cc1 | 6.01 |  |
| O=C1c2ccccc2C(Nc2ccc3c(c2)OCCO3)N1Cc1ccco1 (centres undefined) |  | 14.6 µM (active) |
| COc1cccc2c1OCC(CN1CCN(C3CCCCC3)C(CCO)C1)=C2 (centres undefined) | -8.3 |  |
| Cc1nc2cccnc2nc1C | 10.1 |  |
| O=C1CCC(C(=O)Nc2ccc(OC(F)F)cc2)N1 (centres undefined) | -6.43 |  |
| Cc1nnc(SCc2cc(=O)c3cc(F)ccc3[nH]2)n1C | 12 |  |
| O=C(C1=C[C@H](c2coc3ccccc3c2=O)C[C@H](OCc2ccc(CO)cc2)O1)N1CCN(Cc2ccccc2)CC1 |  | 18.4 µM (active) |
| CCCC(C)n1[nH]c(=O)c2c(C)cc(C)nc21 (centres undefined) | -19.9 |  |
